# Reference: paper PMC5700166
# Target: T1, GST-Co-NF-kB (Capsaspora owczarzaki, UniProt F1ARL5 200-546)
# T1 sequence: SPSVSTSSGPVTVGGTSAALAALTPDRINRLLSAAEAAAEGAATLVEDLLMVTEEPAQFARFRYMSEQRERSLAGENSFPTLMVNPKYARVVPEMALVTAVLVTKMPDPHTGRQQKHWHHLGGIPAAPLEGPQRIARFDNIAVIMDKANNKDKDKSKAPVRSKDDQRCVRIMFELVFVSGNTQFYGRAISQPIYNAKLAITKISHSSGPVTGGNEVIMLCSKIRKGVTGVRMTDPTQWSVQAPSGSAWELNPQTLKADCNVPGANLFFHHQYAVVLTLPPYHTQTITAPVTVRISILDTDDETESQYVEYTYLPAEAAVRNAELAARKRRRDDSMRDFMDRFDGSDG
# Experiment: protein-binding microarray (PBM); PBM: ~300 nM protein, 6 mM HEPES pH 7.8, 80 mM KCl, 0.5 mM EDTA, 0.5 mM EGTA, 6% glycerol, 35 ng/ul poly-dIdC, 1% milk, 1 h, room temperature; Ap Aiptasia and Nv Nematostella (sea anemones) / Co Capsaspora / Aq Amphimedon (sponge) / Dm Drosophila / Hu human; RHD is the Rel homology domain; high values mean tight binding
# Settings: dsDNA, one strand shown
row,Sequence,binding signal [z-score]
1,CCGATTAACATCACGGAAATTTCTGATGTTAATCGGGTCTTGATTCGCTTGACGCTGCTG,1.12
2,CCGATTAACATCAAAAATTTTCCTGATGTTAATCGGGTCTTGATTCGCTTGACGCTGCTG,1.7
3,CCGATTAACATCAAAAAATTCCGTGATGTTAATCGGGTCTTGATTCGCTTGACGCTGCTG,1.34

# Target: T2, GST-Dm-Relish (Drosophila melanogaster, UniProt Q94527 99-473)
# T2 sequence: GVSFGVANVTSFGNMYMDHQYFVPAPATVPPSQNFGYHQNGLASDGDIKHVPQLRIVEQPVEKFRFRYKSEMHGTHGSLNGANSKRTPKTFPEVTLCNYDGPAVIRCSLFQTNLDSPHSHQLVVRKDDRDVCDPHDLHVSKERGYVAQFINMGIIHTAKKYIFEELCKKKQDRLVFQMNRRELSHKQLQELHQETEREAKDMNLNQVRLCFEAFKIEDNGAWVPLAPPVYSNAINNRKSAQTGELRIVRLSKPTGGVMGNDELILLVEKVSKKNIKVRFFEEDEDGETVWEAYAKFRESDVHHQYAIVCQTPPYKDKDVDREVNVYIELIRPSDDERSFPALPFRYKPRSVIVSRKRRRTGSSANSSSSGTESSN
# Experiment: as above
# Settings: dsDNA, one strand shown
row,Sequence,binding signal [z-score]
1,CCGATTAACATCAAGTAATTTCCTGATGTTAATCGGGTCTTGATTCGCTTGACGCTGCTG,2.36
2,CCGATTAACATCACGGAAATTTCTGATGTTAATCGGGTCTTGATTCGCTTGACGCTGCTG,1.36
3,CCGATTAACATCACGGAATTTTATGATGTTAATCGGGTCTTGATTCGCTTGACGCTGCTG,1.2
4,CCGATTAACATCAAAAATTTTCCTGATGTTAATCGGGTCTTGATTCGCTTGACGCTGCTG,2.62
5,CCGATTAACATCAAAAATTCCGGTGATGTTAATCGGGTCTTGATTCGCTTGACGCTGCTG,2.45
6,CCGATTAACATCACGGAATTGCCTGATGTTAATCGGGTCTTGATTCGCTTGACGCTGCTG,1.01
7,CCGATTAACATCACGTGCTTTCCTGATGTTAATCGGGTCTTGATTCGCTTGACGCTGCTG,2.88
8,CCGATTAACATCAGGACATCCCATGATGTTAATCGGGTCTTGATTCGCTTGACGCTGCTG,3.93
9,CCGATTAACATCAGGTAAGTCCATGATGTTAATCGGGTCTTGATTCGCTTGACGCTGCTG,1.83
10,CCGATTAACATCACGGAAACTACTGATGTTAATCGGGTCTTGATTCGCTTGACGCTGCTG,1.84
11,CCGATTAACATCAAAAATTCCGCTGATGTTAATCGGGTCTTGATTCGCTTGACGCTGCTG,1.22
